19 compounds from PubChem BioAssay (NCATS) can be followed below.

Structures are written as SMILES. Results filed as inconclusive are left out. Values without a mark were called inactive. Calls of active or inactive are those of the source. Calls follow the shape of the dose curve; as a rule, active = well fitted curve in the direction sought with a large enough effect; inconclusive = small, poorly fitted or top-dose-only effect, or another doubt; inactive = no such curve, though single readings can be large; an effect the other way counts as inactive or inconclusive.

In experiment [1] the target is Rap guanine nucleotide exchange factor 3 (Homo sapiens) (UniProt O95398). Nature of the experiment: Confirmatory qHTS for antagonist of cAMP-regulated guanine nucleotide exchange factor 3 (EPAC1) (AID 1645880). Also: nearly all actives have a fitted effect of over 55% in size. Also: potency is read from the fitted curve at half-maximal effect.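 As to activity, negative = inhibition: plate controls were DMSO only for no effect and full effect of the ATA control for full effect.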 Particulars: EPAC1 Rap1B-BODIPY-GDP exchange, fluorescence; activity, negative = inhibition: at 115 µM (top of the series). In a few lines:
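Released BODIPY-GDP fluoresces less than Rap1-bound BODIPY-GDP; the signal is followed at 480/540 nm at 5-min intervals over 30 min, after 5 min at room temperature. Reactions contain 100 nM EPAC1, 250 nM RAP1B-BODIPY-GDP and 50 uM GDP; results are normalized to ATA and DMSO.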
On the technique in general: qHTS replaces the single test concentration by a dilution series.

Experiment [2] shares this target. Nature of the experiment: Confirmatory qHTS for agonist of cAMP-regulated guanine nucleotide exchange factor 3 (EPAC1) (AID 1645881).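 Also: EPAC1 catalysed release of BODIPY-GDP from Rap1B seen as fluorescence loss; 100% = effect of cAMP agonist control; nearly all actives have a fitted effect of over 75% in size.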
For experiment [3], the target named is Rap guanine nucleotide exchange factor 4 (Homo sapiens) (UniProt Q8WZA2). Kind of experiment: Confirmatory qHTS for agonist of cAMP-regulated guanine nucleotide exchange factor 4 (EPAC2) (AID 1645884).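 Also: nucleotide exchange releases bodipy-GDP from Rap1 and this lowers its fluorescence; % is scaled to controls: 0 for no effect and ±100 for the full control effect; nearly all actives have a fitted effect of over 65% in size.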
For experiment [4] the target is unchanged. Nature of the experiment: Confirmatory qHTS for antagonist of cAMP-regulated guanine nucleotide exchange factor 4 (EPAC2) (AID 1645885). Also: nearly all actives have a fitted effect of over 25% in size. Also: potency is read from the fitted curve at half-maximal effect. As to activity change, negative = inhibition: % is scaled to controls: 0 for no effect and ±100 for the full control effect.
Experiment [5] addresses Rap guanine nucleotide exchange factor 3 (Homo sapiens) (UniProt O95398). Nature of the experiment: Counterscreen qHTS for antagonist of cAMP-regulated guanine nucleotide exchange factor 3 (EPAC1) (AID 1645888). Also: % of control where 0% means no effect. The procedure, abridged: (§1)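 Measured: fluorescence of BODIPY-GDP bound to Rap1B, which falls as exchange proceeds. Conditions include 50 uM competing GDP, 5 and 30 min reads, and a later cAMP challenge for antagonist detection.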
In general terms: Counterscreens check selectivity or assay interference.

The target is the same in experiment [6]. Nature of the experiment: Counterscreen qHTS for agonist of cAMP-regulated guanine nucleotide exchange factor 3 (EPAC1) (AID 1645889). Also: nearly all actives have a fitted effect of over 40% in size. Also: potency is read from the fitted curve at half-maximal effect. As to activation: % of control where 0% means no effect. The procedure, abridged: as §1

Chain of Rap guanine nucleotide exchange factor 4 (Homo sapiens) (Q8WZA2 whole entry, looked up): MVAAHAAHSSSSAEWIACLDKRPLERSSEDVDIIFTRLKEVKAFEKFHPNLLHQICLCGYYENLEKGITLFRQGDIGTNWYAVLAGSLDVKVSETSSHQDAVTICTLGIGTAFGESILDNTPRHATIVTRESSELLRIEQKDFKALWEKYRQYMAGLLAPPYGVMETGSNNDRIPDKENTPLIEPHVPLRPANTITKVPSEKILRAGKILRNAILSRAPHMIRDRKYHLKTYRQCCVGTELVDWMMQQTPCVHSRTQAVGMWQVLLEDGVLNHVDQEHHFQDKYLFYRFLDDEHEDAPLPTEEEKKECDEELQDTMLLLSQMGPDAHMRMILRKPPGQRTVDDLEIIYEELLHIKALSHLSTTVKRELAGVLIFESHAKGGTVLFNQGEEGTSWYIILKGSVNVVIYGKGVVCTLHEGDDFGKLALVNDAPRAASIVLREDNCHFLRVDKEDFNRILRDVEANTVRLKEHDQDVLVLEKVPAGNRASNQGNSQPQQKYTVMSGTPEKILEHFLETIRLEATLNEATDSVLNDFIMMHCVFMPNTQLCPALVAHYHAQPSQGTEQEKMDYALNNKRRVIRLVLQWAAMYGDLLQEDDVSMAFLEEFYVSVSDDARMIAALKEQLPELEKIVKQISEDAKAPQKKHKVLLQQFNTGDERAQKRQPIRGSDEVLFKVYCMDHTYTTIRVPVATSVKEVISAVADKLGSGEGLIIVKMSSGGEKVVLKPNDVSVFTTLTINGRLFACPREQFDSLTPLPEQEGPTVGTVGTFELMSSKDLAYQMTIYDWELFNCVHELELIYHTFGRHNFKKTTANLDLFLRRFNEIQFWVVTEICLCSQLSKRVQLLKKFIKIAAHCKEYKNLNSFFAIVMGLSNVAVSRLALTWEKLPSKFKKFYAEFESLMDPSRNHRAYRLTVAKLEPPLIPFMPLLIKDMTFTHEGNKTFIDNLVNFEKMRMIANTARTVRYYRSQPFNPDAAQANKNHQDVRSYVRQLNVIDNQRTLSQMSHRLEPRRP
Chain of Rap guanine nucleotide exchange factor 3 (Homo sapiens) (O95398 whole entry, looked up): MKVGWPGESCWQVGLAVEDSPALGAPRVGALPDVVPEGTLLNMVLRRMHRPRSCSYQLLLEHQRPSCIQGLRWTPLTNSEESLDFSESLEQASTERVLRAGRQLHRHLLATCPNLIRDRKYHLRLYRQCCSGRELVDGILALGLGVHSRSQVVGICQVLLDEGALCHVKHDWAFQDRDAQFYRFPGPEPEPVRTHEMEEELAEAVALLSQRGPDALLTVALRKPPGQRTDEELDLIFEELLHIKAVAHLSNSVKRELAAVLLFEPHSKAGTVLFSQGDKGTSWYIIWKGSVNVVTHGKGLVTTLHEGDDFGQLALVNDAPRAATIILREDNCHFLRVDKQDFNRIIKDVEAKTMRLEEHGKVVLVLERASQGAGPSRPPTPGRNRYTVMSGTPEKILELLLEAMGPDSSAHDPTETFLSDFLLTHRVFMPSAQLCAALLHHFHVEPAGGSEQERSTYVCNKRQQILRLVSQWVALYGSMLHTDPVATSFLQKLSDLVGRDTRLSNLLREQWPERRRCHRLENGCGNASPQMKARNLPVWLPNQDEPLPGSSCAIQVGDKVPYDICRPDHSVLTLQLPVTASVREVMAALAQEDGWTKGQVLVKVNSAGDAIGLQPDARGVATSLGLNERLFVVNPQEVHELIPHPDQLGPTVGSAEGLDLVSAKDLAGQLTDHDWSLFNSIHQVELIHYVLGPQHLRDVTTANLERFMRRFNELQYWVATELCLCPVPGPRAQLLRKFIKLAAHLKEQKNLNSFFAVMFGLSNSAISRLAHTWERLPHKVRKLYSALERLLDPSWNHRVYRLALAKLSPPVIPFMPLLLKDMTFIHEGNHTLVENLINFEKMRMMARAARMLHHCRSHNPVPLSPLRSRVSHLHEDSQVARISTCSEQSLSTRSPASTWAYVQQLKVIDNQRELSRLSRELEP

For `Cc1ccc(C2CC(=O)Oc3cc(C)c(Br)c(C)c32)cc1` (centres undefined), the Potency entry in experiment [1], in experiment [2], in experiment [3], in experiment [5] and in experiment [6] was “inactive” in each case. Further, the Potency in experiment [4] is 2.13 µM (active).

For the compound `O=C1CCC/C(=N/NC(=O)c2sc3ccccc3c2Cl)C1`, the Potency result in experiment [1], in experiment [2], in experiment [3] and in experiment [5] was “inactive” each time. The Potency in experiment [4] is 16.9 µM (active); in experiment [6], 22.4 µM (active).

In the case of `C/C(Cc1ccccc1)=N\NC(=O)c1cccnc1`, the Potency entry in experiment [1], in experiment [2] and in experiment [4] was “inactive” throughout. Also, the activation in experiment [3] is 21.1% [at 17.1 µM, percent relative to cAMP agonist control]; in experiment [6], 15.7% [at 30.8 µM]. In addition, in experiment [5], the activity change, negative = inhibition was -5.84% [at 30.8 µM].

Regarding `CC(=O)Nc1ccc(S(=O)(=O)Nc2nc(-c3ccc(C(C)(C)C)cc3)cs2)cc1`, the Potency in experiment [1] is 44.7 µM (active). Moreover, the Potency result in experiment [2] and in experiment [4] was “inactive” throughout. Further, the activation in experiment [3] is 0% [at 17.1 µM, percent relative to cAMP agonist control]; in experiment [6], 8.98% [at 30.8 µM]. Further, the activity change, negative = inhibition in experiment [5] is -15.7% [at 30.8 µM].

`CCc1ccc(C(=O)c2cn(CC(=O)Nc3cccc(OC)c3)c3ccc(OC)cc3c2=O)cc1`: the Potency in experiment [1] is 53.6 µM (active). In addition, the Potency entry in experiment [2], in experiment [3], in experiment [4], in experiment [5] and in experiment [6] was “inactive” each time.

Turning to `CCN1CCN(c2ccc(S(=O)(=O)N3CCOCC3)cc2NC(=O)c2cc(Cl)nc3ccccc23)CC1`, the Potency result in experiment [1], in experiment [2] and in experiment [4] was “inactive” in each case. For the same compound, the activation was 4.04% [at 17.1 µM, percent relative to cAMP agonist control] in experiment [3] and 5.03% [at 30.8 µM] in experiment [6]. In addition, in experiment [5], the activity change, negative = inhibition is 7.51% [at 30.8 µM].

In the case of `Cc1c(C(=O)N2CCC2)oc2ccc(Br)cc12`, the Potency result in experiment [1], in experiment [2], in experiment [3], in experiment [5] and in experiment [6] was “inactive” each time. For the same compound, in experiment [4], the Potency was 33.8 µM (active).

`COc1cc(C(C)=O)ccc1COc1ccc(C(=O)O)cc1OC`: the Potency entry in experiment [1], in experiment [2] and in experiment [4] was “inactive” in each case. In addition, the activation is 7.71% [at 17.1 µM, percent relative to cAMP agonist control] in experiment [3] and -0.313% [at 30.8 µM] in experiment [6]. Besides, the activity change, negative = inhibition in experiment [5] is -10.4% [at 30.8 µM].

Consider `Cc1ccc(S(=O)(=O)Nc2cc(C(=O)NCCN3CCCC3)ccc2N2CCCCC2)cc1`, for which the Potency entry in experiment [1], in experiment [2], in experiment [3], in experiment [4], in experiment [5] and in experiment [6] was “inactive” throughout.

For the compound `Cc1ccc(C)c(S(=O)(=O)N2CCN(C(=O)CCc3nc4ccccc4c(=O)[nH]3)CC2)c1`, the Potency entry in experiment [1], in experiment [2] and in experiment [4] was “inactive” throughout. Further, the activation in experiment [3] is 4.63% [at 17.1 µM, percent relative to cAMP agonist control]; in experiment [6] it was 23.6% [at 30.8 µM]. The activity change, negative = inhibition in experiment [5] was -11.5% [at 30.8 µM].

For `Cc1[nH][nH]c(=O)c1C(c1c(C)[nH][nH]c1=O)c1cn(Cc2cccc3ccccc23)c2ccccc12`, the Potency in experiment [1] was 75.7 µM (active); in experiment [6], 12.6 µM (active). Also, the Potency result in experiment [2], in experiment [3], in experiment [4] and in experiment [5] was “inactive” throughout.

Take `CCc1ccc(NC(=O)CSc2nc(-c3ccccc3)c(C#N)c(=O)[nH]2)cc1`: the Potency in experiment [1] was 75.7 µM (active). In addition, the Potency entry in experiment [2], in experiment [3], in experiment [5] and in experiment [6] was “inactive” throughout. In addition, the outcome in experiment [4] was “inactive [at 12.7 µM]”.

As to `Cc1noc(C)c1S(=O)(=O)Nc1ccc2c(c1)C(=O)N([C@@H](C)CO)C[C@@H](C)[C@@H](CN(C)CC1CCCCC1)OCCCC[C@@H](C)O2`, the Potency result in experiment [1], in experiment [2], in experiment [3], in experiment [4], in experiment [5] and in experiment [6] was “inactive” each time.

Take `COc1ccc(C)cc1-n1c(-c2ccc(Cl)cc2)cc2c1CC(C)(C)CC2=O`: the Potency result in experiment [1], in experiment [2], in experiment [3], in experiment [5] and in experiment [6] was “inactive” throughout. Further, the outcome in experiment [4] is “inactive [at 12.7 µM]”.

`O=C1CCC([N+](=O)[O-])C(c2cccc3ccccc23)N1` (centres undefined): the Potency result in experiment [1], in experiment [2] and in experiment [4] was “inactive” in each case. Moreover, the activation in experiment [3] is 0% [at 17.1 µM, percent relative to cAMP agonist control]; in experiment [6], 45.7% [at 30.8 µM]. In addition, the activity change, negative = inhibition in experiment [5] is -21.9% [at 30.8 µM].

With `Cc1cccc(C)c1OC(=O)c1ccccc1`, the Potency entry in experiment [1], in experiment [2] and in experiment [4] was “inactive” throughout. Also, the activation in experiment [3] is 9.32% [at 17.1 µM, percent relative to cAMP agonist control]; in experiment [6], 6.89% [at 30.8 µM]. The activity change, negative = inhibition in experiment [5] was 6.4% [at 30.8 µM].

As for `CSc1ccccc1NC(=O)CN(c1ccccc1)S(=O)(=O)N(C)C`, the Potency result in experiment [1], in experiment [2], in experiment [3], in experiment [4], in experiment [5] and in experiment [6] was “inactive” each time.

Consider `O=C(O)CSc1cc(C(=O)c2ccccc2O)cn2c(=O)c3c(-c4ccccc4)csc3nc12`, for which the Potency entry in experiment [1], in experiment [2] and in experiment [4] was “inactive” each time. Further, the activation in experiment [3] was -8.3% [at 17.1 µM, percent relative to cAMP agonist control]; in experiment [6], 17.9% [at 30.8 µM]. Also, in experiment [5], the activity change, negative = inhibition is -7.65% [at 30.8 µM].

As for `O=S(=O)(NCC1(N2CCOCC2)CCCCC1)c1ccc(Cl)cc1C(F)(F)F`, the Potency entry in experiment [1], in experiment [2], in experiment [3], in experiment [4], in experiment [5] and in experiment [6] was “inactive” each time.
